Screens from PubChem.
Hits are enriched below; roughly 3.2% of the tested compounds scored in any of these assays.
VACV Venus inh = vaccinia inhibition (Venus reporter). Vaccinia virus Venus reporter expression, fluorescence. Potency, µM (doses to about 36.5 µM), without a hit: at the highest dose activity change, negative = inhibition, usual class: inhibitors. 0.46% of 330,000 active; calls by dose curve; tested in A549 cells; note: nearly all actives have a fitted effect of over 30% in size
MARV entry inh = blocks Marburg virus binding to or entry into cells. Marburg virus pseudotyped entry inhibition, cell reporter. Potency, µM (highest dose often 37.8 µM), inactives show at the highest dose activity change, negative = inhibition, hits mostly inhibitors. 1.8% of 300,000 active; calls by dose curve; tested in HEK293 cells
FMDV inh = foot and mouth disease virus antiviral activity; 1.2% of 410,000 active; Potency, µM (doses to about 57.9 µM), inactives show top-dose activity change, negative = inhibition, most hits filed as inhibitors; FMDV antiviral cell-based qHTS; calls by dose curve; tested in HEK293T cells; note: read-out not given here; nearly all actives have a fitted effect of over 45% in size
VACV mCherry inh = inhibitors of vaccinia virus infection (mCherry reporter signal); 0.63% of 310,000 active; Vaccinia virus mCherry reporter infection, fluorescence; AID 720579; Potency, µM (series often up to 36.5 µM), inactives show top-dose activity change, negative = inhibition, most hits filed as inhibitors; calls by dose curve; tested in A549 cells; note: nearly all actives have a fitted effect of over 35% in size
Lassa entry inh = inhibitors of Lassa virus binding or cell entry; AID 540256; Potency, µM (top dose mostly 37.9 µM), without a hit: at the highest dose activity change, negative = inhibition, most hits filed as inhibitors; 1.2% of 300,000 active; Lassa virus pseudotype entry inhibition, cell reporter; calls by dose curve; tested in HEK293 cells; note: nearly all actives have a fitted effect of over 50% in size
The depositor's hits bear a star; i = inactive; ? = inconclusive; nt = no result shown; ! = not active in a repeat; [ ] = remark or other dose. % is set by controls: 0 for no effect and ±100 for the full control effect; potency is the fitted concentration of half-maximal effect.

SMILES | VACV Venus inh | MARV entry inh | FMDV inh | VACV mCherry inh | Lassa entry inh
CCCC(=O)Nc1ccc(C=C(C(C)=O)C(C)=O)cc1 | -20% | -11% | 22µM* | -21% | 18%
CN(c1cccc(Cl)c1)S(=O)(=O)c1cccc(C(=O)Nc2nc3ccccc3[nH]2)c1 | 11µM* | 22µM* | 13µM* | ? | ?
CCOC(=O)c1nc(NNC(=O)c2ccc([N+](=O)[O-])cc2)sc1C | ? | 8.9µM* | -2% | ? | ?
CCc1cccc(NC(=O)c2sc3nc[nH]c(=O)c3c2C)c1 | -15% | nt | 7% | -26% | -5%[46.1 µM]
CC[C@H](C)C(N)c1cn([C@@H](CC(N)=O)C(=O)N2CCNCC2)nn1 (stereo not given in full) | -4% | nt | -23% | -17% | nt
CC(C)OCCCNC(=O)c1c(N)n(Cc2cccs2)c2nc3ccccc3nc12 | 28µM* | ? | -29% | nt | ?
COc1ccc2c(CNCc3cccs3)c(C(=O)O)n(Cc3ccccc3C)c2c1 | -16% | nt | 3% | i | 5%[46.1 µM]
CCN(CC)S(=O)(=O)c1ccc(C)c(C)c1 | nt | -4% | 9% | nt | -3%
O=C(NC(NNc1ccc([N+](=O)[O-])cc1)(C(F)(F)F)C(F)(F)F)c1ccccc1Cl | nt | 24% | ? | nt | 5%
COc1ccc(C(=O)/C=C/c2cc(OC)c(O)c(OC)c2)c(F)c1 | 178% | ? | ? | ? | 13µM*
CCC(COC)NCc1cn(-c2ccc(OC)cc2)nc1-c1cccc(F)c1 (stereo not given) | -12% | 10µM* | ? | -20% | ?
CN(CC(=O)Nc1ccccc1Cl)C(=O)c1ccc(COc2ccccc2)cc1 | -20% | -8% | -8% | -4% | -10%
Cc1ccccc1CN(C)Cc1cc(=O)oc2c(C)c(C)ccc12 | -6% | 4µM* | ? | -28% | 2.8µM*
COC(=O)C1CN(S(=O)(=O)c2cc(OC)ccc2OC)CCS1 (stereo not given) | -1% | 4% | 6% | ? | -9%
COc1ccc(OC)c(NC(=O)c2ccc3c(=O)n(CCc4ccccc4)c(=S)[nH]c3c2)c1 | -9% | ? | 0.79µM* | -10% | ?
CCCSc1cc(NCCOC(C)=O)c([N+](=O)[O-])c2nonc12 | -4% | ? | 0% | i | 3%
Cc1nc(-c2ccc(C(=O)Nc3cccc(F)c3)cc2)cs1 | -5% | 5µM* | ? | 0% | ?
CC(=O)Nc1ccc(CCNC(=O)c2ccc3ccccc3c2O)cc1 | 13% | ? | 3% | i | 1µM*
CC1(C)C2CCC(C2)C1(C)NC(=O)CNCC1CCCCC1 (stereo not given) | -29% | 8.9µM* | -13% | i | -13%[46.1 µM]
CC(C)CO/N=C1\C[C@@H](O)[C@@H](O)[C@@H]2[C@@H]3C(=O)N(C[C@@H]4CCCO4)C(=O)[C@@H]3CC[C@H]12 | nt | 10%[14.2 µM] | nt | nt | nt
COc1ccc(Cn2c(=O)[nH]c3cc(C(=O)N4CCN(c5cccc(OC)c5)CC4)ccc3c2=O)cc1 | -7% | -19%[46.1 µM] | ? | -17% | 5%[46.1 µM]
CCCCc1ccc(/C(C)=N/Nc2cc(N3CCOCC3)nc(C)n2)cc1 | nt | nt | -20% | nt | nt
CNC(=O)CSc1nnc(-c2ccccc2)n1C | 8% | nt | 251µM* | i | nt
COc1ccc(/C=N/NC(=O)COc2ccccc2-c2ccccc2)cc1 | 3.5µM* | ? | ? | ? | ?
C(=Nc1ccc(/C=C/c2ccnc3ccccc23)cc1)c1ccco1 | -16% | nt | nt | -18% | nt
SMILES | VACV Venus inh | MARV entry inh | FMDV inh | VACV mCherry inh | Lassa entry inh
COc1cc(NC(=O)c2cccc(Cl)c2Cl)ccc1NC(=O)c1cc2ccccc2o1 | -11% | nt | 0% | -21% | -5%[46.1 µM]
CC(C)Cn1c(/C=N/Nc2nc3ccccc3[nH]2)nc2ccccc21 | ? | ? | 25µM* | ? | ?
O=C(NCCO)c1cn(C2CCCN(Cc3cccc(C(F)(F)F)c3)C2)nn1 (stereo not given) | 14% | nt | -14% | -2% | nt
COc1cc(C/C=C\c2ccccc2)c(OC)cc1O | nt | nt | -5% | nt | nt
O=C(CSc1n[nH]c(-c2ccccc2Cl)n1)N1CCN(c2ccccc2)CC1 | -3% | nt | 35µM* | -7% | -4%[46.1 µM]
COc1cc2c(cc1NC(=O)CN(C)Cc1nc3ccccc3c(=O)[nH]1)oc1ccccc12 | nt | 23µM* | 2% | nt | ?
COC(=O)/C(C#N)=C1\SC=C(C)N1c1ccccc1 | nt | 4% | nt | nt | nt
CCn1c(SCC(=O)Nc2nc3ccc(OC)cc3s2)nc2c1c(=O)n(C)c(=O)n2C | nt | ? | ? | nt | -42%
CN(C)c1cc(NC(=O)CNC(C)(C)CC(C)(C)C)c2ccccc2n1 | -8% | ? | -26% | -12% | ?
CCN(CC(=O)Nc1c(F)cccc1F)C(=O)c1ccc(S(=O)(=O)N(CC)c2ccccc2)cc1 | nt | nt | -8% | nt | nt
COc1ccc(OC(=O)N2C/C(=C/c3ccccc3)C(=O)/C(=C\c3ccccc3)C2)cc1 | -5% | ? | 32µM* | -7% | 7.1µM*
Cc1cc(=O)[nH]c(N/N=C/c2c(C)nn(-c3ccccc3)c2C)n1 | -24% | 6%[46.1 µM] | -1% | -5% | 13%[46.1 µM]
C=CCn1c2ccccc2c2nnc(SCCN3CCCCC3)nc21 | nt | nt | -13% | nt | nt
Cc1nnsc1C(=O)NC1CCCc2c1cnn2-c1ccccc1F (stereo not given) | -15% | ? | ? | -3% | 0.5µM*
CC(=O)OC(C)C1C2=C(C(=O)CC1(C)O)C(=O)c1c(ccc(-c3ccc4c(c3O)C(=O)C3=C(C4=O)C(C(C)OC(C)=O)C(C)(O)CC3=O)c1O)C2=O (stereo not given) | 6% | -3% | 18µM* | ? | -5%[46.1 µM]
Cc1ccccc1OCc1nc2ccccc2c(=O)n1/N=C/c1c[nH]c2ccccc12 | -14% | -6% | -30% | i | ?
C=CCc1ccccc1OCCSc1nc(-c2ccccc2F)nc2cc(=O)[nH]n12 | -6% | nt | -26% | -15% | 14%[46.1 µM]
CCOc1ccc(N=C(C)C2=C(O)c3ccccc3C2=O)cc1 | -19% | ? | -35% | -1% | ?
CC1CCN(CCCNC(=O)c2ccc3c(Cl)c4c(nc3c2)CCCC4)CC1 | 0% | 10µM* | -26% | -16% | ?
COc1ccc(CNCCc2c[nH]c3ccccc23)c(OC)c1OC | -5% | ? | ? | -28% | 7%[46.1 µM]
Nc1ncnc2c1ncn2[C@@H]1O[C@H](CO)[C@@H](O)[C@H]1O | 0% | 17% | -22% | -12% | 11%
Cc1ccnc(NC(=O)c2cccc(S(=O)(=O)N3CCN(c4ccccc4)CC3)c2)c1 | -8% | ? | ? | ? | 5µM*
Cc1ccc(C(=O)Nc2cccc(NC(=O)CN3CCCCC3)c2)cc1 | -12% | -15% | 31% | -17% | -13%
CSc1ccc(/C=N/Nc2nc(C)cc(C)n2)cc1 | -6% | 4% | 10% | i | 7.1µM*
CCOc1ccccc1Nc1nc(-c2sc(C)nc2C)cs1 | ? | ? | 4% | 3.5µM* | -5%[46.1 µM]
O=c1oc2ccccc2cc1-c1cn2ccccc2n1 | ? | ? | 7.9µM* | -7% | 1.8µM*
CCN1C(=O)CC(CC(=O)N2CCCCC2c2nccs2)(c2ccccc2C)C1=O (stereo not given) | 2% | nt | -11% | -9% | nt
COc1ccc(S(=O)(=O)N2CCCC2CNC(=O)C(=O)Nc2ccc(C)cc2)cc1 (stereo not given) | -14% | ? | 0% | ? | ?
